“And” between values parts separate entries of the source, which are not always exact repeats. Equal entries are not always repeated. The campaign covered roughly 69,000 compounds. About 2,600 (3.8%) were called active. The entries come from a sample that favours actives as a whole. Values without a mark were called inactive. Rule as the data show it: active = activity change below about -70% (passing the limit was not always enough); inconclusive = no clear call, values can overlap the other calls.
test: T. gondii growth inhibition with IFN-gamma, primary screen, cell-based (AID 1259416); conditions: Toxoplasma gondii growth in IFN-gamma-treated host cells; hits give low values; concentration not given here;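 also: host cells are HeLa cells infected with Toxoplasma gondii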

| Compound | activity change, negative = inhibition |
| --- | --- |
| COCCN1C(=O)CCc2cc(NC(=O)CC(C)(C)C)ccc21 | 3.59% |
| COc1ccccc1NC(=O)Cn1ncc2c(N3CCN(c4ccccc4)CC3)ncnc21 | 74% |
| Cc1ccc(NC(=O)c2c(O)c3cccnc3n(-c3cccc(F)c3)c2=O)cc1F | 126% |
| Cc1nn(C)cc1-c1ccnc(NCC2CCN(Cc3ccccc3)C2)n1 (stereo not given) | -13.6% |
| CC(=O)Nc1ccc(Nc2nc(-c3nnc(-c4cccc(C)c4)o3)nc3ccccc23)cc1 | 494% |
| COc1cc(NC(=O)Nc2cccc(CNC(=O)O[C@H]3CCOC3)c2)ccc1-c1cnco1 | -72.9% (active) |
| Cc1ccc2oc(=O)n(CCC(=O)N3[C@@H]4CC[C@H]3CNC(=O)C4)c2c1 | -11.3% |
| Cc1ccc(C23CC4CC(CC(CN)(C4)C2)C3)cc1C | -89.5% (active) |
| Oc1c(Cl)cc(Cl)c(Cl)c1Cc1c(O)c(Cl)cc(Cl)c1Cl | -85.3% (active) and -87.1% (active) and -96% (active) |
| O=C(CCc1ccco1)N1CCc2onc(-c3ccc(C(F)(F)F)cc3)c2C1 | 9.55% |
| CCCn1cc(C(=O)N(Cc2ccccn2)CC2CCCO2)c(C)n1 (stereo not given) | -1.25% |
| CN1CCN(C(=O)c2cncc(N3CCC4(CCOCC4)CC3)n2)CC1 | -7.63% |
| COc1ccc(-c2nc(Cn3nnc(C(=O)Nc4ccccc4C)c3C)c(C)o2)c(OC)c1 | 32.4% |
| O=C(C1CC=CC1)N1CCC2(CCN(Cc3cccc(F)c3)CC2)C1 | -9.86% |
| Cc1csc(CCCNc2cc(N(C)C)ncn2)n1 | -14.5% |
| COCc1ccc(C(=O)Nc2ccc3nc(C)[nH]c3c2)o1 | -55.3% |
| C[C@@H]1CN([C@H](C)CO)C(=O)c2c(c3ccccc3n2C)-c2ccccc2CO[C@H]1CN(C)C(=O)[C@@H](Cc1ccccc1)N(C)C | -51.4% |
| COc1ccc(S(=O)(=O)Nc2ccc3c(c2)C(=O)N([C@@H](C)CO)C[C@@H](C)[C@H](CN(C)Cc2ccc(C(F)(F)F)cc2)OCCCC[C@@H](C)O3)cc1 | -112% (active) |
| Cc1noc(C)c1S(=O)(=O)Nc1cccc2c1O[C@H](CN(C)Cc1ccc(C(F)(F)F)cc1)[C@H](C)CN([C@@H](C)CO)C2=O | 25.4% |
| CCOc1ccccc1NC(=O)OC1CCCN1C(=O)NCc1ccccc1 (stereo not given) | -2.55% |
| Cc1sccc1C(=O)N1CCC2(CC1)CC(NS(C)(=O)=O)C2 | 6.5% |
| Cc1nc2c(c(=O)[nH]1)CCN(C(=O)c1c(-c3ccccc3Cl)noc1C)C2 | 11.4% |
| Cc1nn(CC(C)C)c2c1C(c1cnn3cccnc13)CC(=O)N2 (stereo not given) | -4.06% |
| COCCc1noc(CN2CCCC2c2ccccn2)n1 (stereo not given) | 8.04% |

| Compound | activity change, negative = inhibition |
| --- | --- |
| Cc1oc(C(C)(C)C)cc1C(=O)Nc1ccc(SCc2cccc(Cl)c2F)cc1 | -75.3% (active) |
| COC(=O)c1c(NCc2c(C)noc2C)c2cccc(Cl)c2[nH]c1=O | 7.07% |
| Cc1ccc(C(=O)Nc2ccc(-c3nc(-c4ccc(C)cc4)co3)cc2)cc1 | 42.6% |
| O=C(Nc1ccc(F)cc1F)N1CCCN(CCOc2ccccc2)CC1 | 8.95% |
| COc1ccc(-c2nc(Nc3ccc(C(C)C)cc3)c3ccccc3n2)cc1 | -22% |
| NC(=O)Cc1csc(NC(=O)c2ccc3nc(C(F)(F)F)[nH]c3c2)n1 | -8.79% |
| COC(=O)c1cc(NC(=O)S(=O)(=O)c2ccccc2)cc(C(=O)OC)c1 | 86.5% |
| COc1ccccc1C(=O)NCCc1csc(-c2ccc(Cl)cc2)n1 | -74% (active) |
| O=C(Cc1ccc(F)cc1)N1CC[C@@H](O)[C@@H]1Cc1ccccc1 | -30.4% |
| Cc1nc(-c2ccc(F)cc2)sc1-c1ccc(SCc2ccc(Br)cc2)nn1 | -0.254% |
| O=C(Nc1cnc2n1CCCC2)c1ccccc1-n1cncn1 | -1.83% |
| CN(C)C(=O)N1CCc2ncnc(C3CCOC3)c2CC1 (stereo not given) | 1.98% |
| COc1ccc(NC(=O)N2CCc3nc(-c4ccccc4)sc3C2)cc1OC | 32.4% |
| CC(C)Cc1cc(C(=O)N2CCCC3(CN(C)C(=O)O3)C2)on1 (stereo not given) | 3.84% |
| COc1c(C)cnc(CN(C)C(=O)c2cnn3cc(C)cnc23)c1C | -3.21% |
| COc1ccc(-c2cccc(-c3nnc(C)s3)c2)c(OC)c1 | -81.9% (active) |
| C#C[C@]1(O)CC[C@H]2[C@@H]3CCC4=CC(=O)CC[C@@H]4[C@H]3CC[C@@]21CC | -81.4% (active) and -75.5% (active) |
| COc1ccccc1C(=O)Nc1ccc(N2CCN(C)CC2)cc1 | -6.5% |
| COCCN1CCO[C@@H]2CN(Cc3ccccc3F)C[C@@H]2C1 | -4.47% |
| Cc1cc(S(=O)(=O)NCc2ccc3c(c2)OCO3)ccc1-n1cnnn1 | -7.98% |
| Nc1cccc(CCc2nc3ccccc3[nH]2)c1 | 22% |
| CCn1c(=O)c(-c2nc(-c3ccc(F)c(Cl)c3)no2)c(O)c2ccccc21 | -48.5% |
| CCc1ccccc1NC(=O)c1nnn(Cc2nc(-c3ccccc3C)oc2C)c1C | -107% (active) |
| CCC(C(=O)OC)N1CCOc2c(O)cc(-c3ccc(C)s3)cc2C1 (stereo not given) | -5% |

| Compound | activity change, negative = inhibition |
| --- | --- |
| C[C@H](CO)N1C[C@H](C)[C@@H](CN(C)S(=O)(=O)c2ccc([N+](=O)[O-])cc2)OCc2ccccc2-c2c(n(C)c3ccccc23)C1=O | -73.3% (active) |
| Cc1ccc(NC(=O)CC(=O)N2CCCC(c3nc(CC(C)C)no3)C2)cc1 (stereo not given) | 25% |
| Cc1cc(C)c2c(n1)sc1c(=O)n(C)cnc12 | -4.83% |
| COC(C)c1nncn1-c1cccc2ccccc12 (stereo not given) | -48.2% |
| O=S(=O)(c1ccccc1)N1[C@H](CO)[C@@H]2c3ccccc3NC[C@@H]21 | -13.4% |
| CN1C(=O)c2cc(NS(=O)(=O)c3ccccc3F)ccc2OC[C@@H]2O[C@@H](CC(=O)NC3Cc4ccccc4C3)CC[C@@H]21 | -28.5% |
| C[C@H](CO)N1C[C@H](C)[C@H](CN(C)Cc2ccncc2)Oc2ccc(NS(=O)(=O)c3ccc(F)cc3)cc2CC1=O | 33.3% |
| CCOC(=O)c1cccnc1-c1ccc(OC)nc1 | 14.5% |
| CC(C)NC(=O)N(C)C[C@H]1Oc2c(NS(=O)(=O)c3cccs3)cccc2C(=O)N([C@H](C)CO)C[C@H]1C | -14.3% |
| CCN1C(=O)[C@H]2CN(c3ncccn3)C[C@@H]2C12CCN(S(=O)(=O)CC(C)C)CC2 | -13.4% |
| COCC1CN(c2ccc(C)nn2)Cc2cnn(C)c21 (stereo not given) | -0.315% |
| CC[C@H]1CN(C(=O)CCc2cnccn2)CC[C@@]1(C)O | -44.1% |
| C#C[C@]1(O)CC[C@H]2[C@@H]3CCC4=CC(=O)CC[C@@H]4C3CC[C@@]21CC (stereo not given in full) | -83.8% (active) |
| Cc1nc(C)c(S(=O)(=O)NC(CCN2CCOCC2)c2ccccc2)s1 (stereo not given) | 12.7% |
| CC(C)NC(=O)COc1cccc(-c2nc(Nc3ccc4[nH]ncc4c3)c3ccccc3n2)c1 | -76.1% (active) |
| Cc1cc(C)cc(NC(=O)N2CCC3(CC2)Nc2ccccc2-n2cccc23)c1 | 295% |
| COCC(=O)N1CCC(N(C)Cc2ccccc2)CC1C(=O)O (stereo not given) | 3.74% |
| CC(C)(O)c1cn(C2CCN(C(=O)CCc3ccncc3)CC2)nn1 | 5.1% |
| CC(=O)Nc1ccccc1OC(=O)N1CCOCC1 | 0.117% |
| Cc1cnn(Cc2nc(-c3ccc(NC(=O)c4cc(F)ccc4F)cc3)oc2C)c1 | -88.5% (active) |
| O=C(CCC1(c2ccccc2)NC(=O)NC1=O)Nc1ccc(N2CCCCC2)c(F)c1 (stereo not given) | -25.7% |
| C[C@H](CO)N1C[C@H](C)[C@@H](CN(C)Cc2ccncc2)OCCCC[C@H](C)Oc2ccc(NS(=O)(=O)c3ccc(Cl)cc3)cc2C1=O | -94.1% (active) |
